Measured values: the supplement of paper PMC6897291
Where a name gives a salt, the structure may show the parent alone.

How the values were obtained:
U-2932 [1] = assay: growth inhibition by drug alone (1 - RLU/untreated control) (fraction); higher = stronger inhibition; conditions: 177Lu-lilotomab satetraxetan 0 ug/ml
Summary of the method: (§1)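 Compound doses on the pre-printed Selleck Cambridge Cancer Compound library plates were 10/100 nM for RIVA cells and 10/1,000 nM for U-2932 cells, seeded at 3,000 cells/well. Before seeding, cells were washed after 18 h with or without a radiolabelled anti-CD37 antibody conjugate (~600 MBq/mg; 0.5 µg/ml RIVA, 1 µg/ml U-2932). Growth inhibition was derived from RealTime-Glo luminescence relative to untreated no-drug control wells. Readings were taken daily starting on day 3, each after 1 h at 37°C, and each well's RLU was divided by the mean of 48 such wells per plate and subtracted from 1.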

U-2932 [2] = assay: growth inhibition by drug plus 177Lu-lilotomab satetraxetan (1 - RLU/untreated control) (fraction); higher = stronger inhibition; conditions: 177Lu-lilotomab satetraxetan 1 ug/ml
Summary of the method: as §1

RIVA [3] = assay: as above; conditions: 177Lu-lilotomab satetraxetan 0.5 ug/ml
Summary of the method: as §1

RIVA [4] = assay: growth inhibition by drug alone (1 - RLU/untreated control) (fraction); higher = stronger inhibition; conditions: 177Lu-lilotomab satetraxetan 0 ug/ml
Summary of the method: as §1

Compound | growth inhibition by drug alone (U-2932 [1]; 10 nM, time (day): 3) | growth inhibition by drug alone (U-2932 [1]; 10 nM, time (day): 4) | growth inhibition by drug alone (U-2932 [1]; 10 nM, time (day): 5) | growth inhibition by drug alone (U-2932 [1]; 10 nM, time (day): 6) | growth inhibition by drug alone (U-2932 [1]; 1000 nM, time (day): 3) | growth inhibition by drug alone (U-2932 [1]; 1000 nM, time (day): 4) | growth inhibition by drug alone (U-2932 [1]; 1000 nM, time (day): 5) | growth inhibition by drug alone (U-2932 [1]; 1000 nM, time (day): 6) | growth inhibition by drug plus 177Lu-lilotomab satetraxetan (U-2932 [2]; 10 nM, time (day): 3) | growth inhibition by drug plus 177Lu-lilotomab satetraxetan (U-2932 [2]; 10 nM, time (day): 4) | growth inhibition by drug plus 177Lu-lilotomab satetraxetan (U-2932 [2]; 10 nM, time (day): 5) | growth inhibition by drug plus 177Lu-lilotomab satetraxetan (U-2932 [2]; 10 nM, time (day): 6) | growth inhibition by drug plus 177Lu-lilotomab satetraxetan (U-2932 [2]; 1000 nM, time (day): 3) | growth inhibition by drug plus 177Lu-lilotomab satetraxetan (U-2932 [2]; 1000 nM, time (day): 4) | growth inhibition by drug plus 177Lu-lilotomab satetraxetan (U-2932 [2]; 1000 nM, time (day): 5) | growth inhibition by drug plus 177Lu-lilotomab satetraxetan (U-2932 [2]; 1000 nM, time (day): 6) | growth inhibition by drug plus 177Lu-lilotomab satetraxetan (RIVA [3]; 10 nM, time (day): 3) | growth inhibition by drug plus 177Lu-lilotomab satetraxetan (RIVA [3]; 10 nM, time (day): 4) | growth inhibition by drug plus 177Lu-lilotomab satetraxetan (RIVA [3]; 10 nM, time (day): 5) | growth inhibition by drug plus 177Lu-lilotomab satetraxetan (RIVA [3]; 10 nM, time (day): 6) | growth inhibition by drug plus 177Lu-lilotomab satetraxetan (RIVA [3]; 100 nM, time (day): 3) | growth inhibition by drug plus 177Lu-lilotomab satetraxetan (RIVA [3]; 100 nM, time (day): 4) | growth inhibition by drug plus 177Lu-lilotomab satetraxetan (RIVA [3]; 100 nM, time (day): 5) | growth inhibition by drug plus 177Lu-lilotomab satetraxetan (RIVA [3]; 100 nM, time (day): 6) | growth inhibition by drug alone (RIVA [4]; 10 nM, time (day): 3) | growth inhibition by drug alone (RIVA [4]; 10 nM, time (day): 4) | growth inhibition by drug alone (RIVA [4]; 10 nM, time (day): 5) | growth inhibition by drug alone (RIVA [4]; 10 nM, time (day): 6) | growth inhibition by drug alone (RIVA [4]; 100 nM, time (day): 3) | growth inhibition by drug alone (RIVA [4]; 100 nM, time (day): 4) | growth inhibition by drug alone (RIVA [4]; 100 nM, time (day): 5) | growth inhibition by drug alone (RIVA [4]; 100 nM, time (day): 6)
CC/C(=C(\c1ccccc1)c1ccc(OCCN(C)C)cc1)c1ccccc1 [Tamoxifen Citrate (Nolvadex)] | 0.0699 | 0.0582 | -0.0313 | -0.0576 | 0.106 | 0.0715 | -0.0226 | 0.0641 | 0.0801 | 0.126 | 0.2 | 0.206 | 0.075 | 0.103 | 0.172 | 0.27 | 0.602 | 0.651 | 0.667 | 0.656 | 0.78 | 0.78 | 0.788 | 0.802 |  |  |  |  |  |  |  | 
CNC(=O)c1cc(Oc2ccc(NC(=O)Nc3ccc(Cl)c(C(F)(F)F)c3)cc2)ccn1 [Sorafenib (Nexavar)] | 0.065 | 0.061 | 0.0056 | -0.0896 | 0.0548 | 0.172 | 0.16 | 0.0821 | -0.0368 | -0.00107 | -0.00478 | 0.0413 | -0.000329 | 0.177 | 0.189 | 0.145 | 0.328 | 0.487 | 0.498 | 0.507 | 0.415 | 0.561 | 0.594 | 0.583 |  |  |  |  |  |  |  | 
CCc1ccc(CCOc2ccc(CC3SC(=O)NC3=O)cc2)nc1 (stereo not drawn) [Pioglitazone (Actos)] | -0.11 | -0.125 | -0.103 | -0.0806 | -0.0965 | -0.0693 | -0.0516 | 0.0915 | -0.113 | -0.0372 | 0.0193 | 0.114 | -0.102 | -0.0405 | 0.0194 | 0.192 | 0.53 | 0.578 | 0.604 | 0.598 | 0.416 | 0.476 | 0.498 | 0.506 |  |  |  |  |  |  |  | 
CC(=O)O[C@H]1C(=O)[C@@]2(C)[C@H]([C@H](OC(=O)c3ccccc3)[C@]3(O)C[C@H](OC(=O)[C@H](O)[C@@H](NC(=O)c4ccccc4)c4ccccc4)C(C)=C1C3(C)C)[C@]1(OC(C)=O)CO[C@@H]1C[C@@H]2O [Paclitaxel (Taxol)] | 0.806 | 0.808 | 0.794 | 0.778 | 0.955 | 0.969 | 0.977 | 0.983 | 0.818 | 0.846 | 0.866 | 0.883 | 0.955 | 0.97 | 0.979 | 0.986 | 0.961 | 0.977 | 0.983 | 0.986 | 0.968 | 0.979 | 0.984 | 0.986 |  |  |  |  |  |  |  | 
O=C(CCc1ccc(O)cc1)c1c(O)cc(O)cc1O [Phloretin (Dihydronaringenin)] | 0.0643 | 0.0536 | -0.0351 | -0.0447 | -0.0185 | 0.0218 | -0.0851 | -0.198 | 0.0204 | 0.0299 | 0.064 | 0.0928 | -0.0932 | 0.0213 | -0.0168 | 0.0656 | 0.412 | 0.555 | 0.573 | 0.596 | 0.427 | 0.522 | 0.532 | 0.521 | -0.0549 | -0.06 | -0.168 | -0.56 | -0.0989 | -0.0769 | -0.0878 | -0.189
